In PubChem BioAssay (NCATS):
Several values for one entry are separate records, joined by “and”; a condition that tells them apart may be missing. Equal values may be shown once. Inconclusive results are not listed. Where a call stands in place of a potency, no number is given. Some compounds were tested as several samples or in several runs, with calls that do not always agree. Values without a mark were called inactive. Activity calls are given as the source filed them. The call rests on the fitted dose curve; in most records, active means well fitted curve in the direction sought with a large enough effect; inconclusive means small, poorly fitted or top-dose-only effect, or another doubt; inactive means no such curve, though single readings can be large; an effect the other way counts as inactive or inconclusive.

Experiments:
CRL-7250 = normal cell line; assay: Cytotoxic Profiling of Annotated Libraries Using Quantitative High-Throughput Screening (AID 1296008); conditions: Five cell lines viability, CellTiter-Glo ATP luminescence, 48-72 h; max response: stronger effect = lower value; further: nearly all actives have a fitted effect of over 60% in size; further: potency means the concentration at half of the fitted maximal effect
How it was run: (§1)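 Compounds were pin-transferred onto cells and incubated 48 or 72 hr at 37 degree Celsius, 95% humidity. CellTiter-Glo was added, plates sat 10 min at room temperature, then ATP-coupled luminescence was imaged as the viability read-out.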

HEK293 = assay: as above; conditions: Five cell lines viability, CellTiter-Glo ATP luminescence, 48-72 h; max response: stronger effect = lower value
How it was run: as §1

HaCat [1] = assay: as above; conditions: Five cell lines viability, CellTiter-Glo ATP luminescence, 48-72 h; max response: stronger effect = lower value
How it was run: as §1

KB-3-1 = assay: as above; conditions: Five cell lines viability, CellTiter-Glo ATP luminescence, 48-72 h; max response: stronger effect = lower value
How it was run: as §1

NIH3T3 [2] = assay: as above; conditions: Five cell lines viability, CellTiter-Glo ATP luminescence, 48-72 h; max response: stronger effect = lower value
How it was run: as §1

HACAT [3] = assay: qHTS assay to identify novel small-molecules to repurpose for Merkel cell carcinoma treatment (AID 1296009); conditions: MCC and control cell lines, CellTiter-Glo viability, 72 h; further: nearly all actives have a fitted effect of over 60% in size
How it was run: (§2)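 qHTS format: cells treated with library compounds in DMSO across 8 (NPC) or 11 (MIPE) concentrations. Readout after 72 hr at 37 degree celsius was CellTiter-Glo luminescence.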

HEK293T = assay: as above; conditions: MCC and control cell lines, CellTiter-Glo viability, 72 h; at 44.8 µM (top of the series)
How it was run: as §2

MCC-13 = assay: as above; conditions: MCC and control cell lines, CellTiter-Glo viability, 72 h; series mostly up to 46 µM
How it was run: as §2

MCC-26 = assay: as above; conditions: MCC and control cell lines, CellTiter-Glo viability, 72 h; series mostly up to 46 µM
How it was run: as §2

MKL-1 = assay: as above; conditions: MCC and control cell lines, CellTiter-Glo viability, 72 h; series mostly up to 46 µM
How it was run: as §2

MKL-2 = assay: as above; conditions: MCC and control cell lines, CellTiter-Glo viability, 72 h; series mostly up to 46 µM
How it was run: as §2

UISO = assay: as above; conditions: MCC and control cell lines, CellTiter-Glo viability, 72 h; series mostly up to 46 µM
How it was run: as §2

WaGa = assay: as above; conditions: MCC and control cell lines, CellTiter-Glo viability, 72 h; series mostly up to 46 µM
How it was run: as §2

C33A = assay: Primary qHTS to identify gynecologic anti-cancer compounds using libraries of approved drugs and bioactive compounds (AID 1345084); conditions: Gynecologic cancer cell panel viability, ATPlite luminescence, 48 h; series mostly up to 57.5 µM; further: nearly all actives have a fitted effect of over 55% in size; further: potency means the concentration at half of the fitted maximal effect
How it was run: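 Five-point cytotoxicity, 48 h drug exposure at 37 C, 5% CO2, on cells seeded 16 h beforehand. ATP content read by ATPlite luminescence.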

NIH3T3 [4] = assay: qHTS assay to identify novel small-molecules to repurpose for Merkel cell carcinoma treatment (AID 1296009); conditions: MCC and control cell lines, CellTiter-Glo viability, 72 h; at 44.8 µM (top of the series) unless noted; further: nearly all actives have a fitted effect of over 60% in size
How it was run: as §2

SC27B = assay: qHTS profiling for inhibitors of Plasmodium falciparum proliferation (AID 504749); further: nearly all actives have a fitted effect of over 60% in size; conditions: P. falciparum in erythrocytes, SYBR Green DNA, 72 h; series mostly up to 28.7 µM
How it was run: (§3)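 Parasite proliferation within erythrocytes, 72 h exposure. Endpoint: SYBR Green I fluorescence after overnight lysis at room temperature. Controls: 0.29 uM artemisinin, DMSO.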

TAB109 = assay: as above; conditions: P. falciparum in erythrocytes, SYBR Green DNA, 72 h; series mostly up to 28.7 µM
How it was run: as §3

TAB113 = assay: as above; conditions: P. falciparum in erythrocytes, SYBR Green DNA, 72 h; series mostly up to 28.7 µM
How it was run: as §3

TAB165 = assay: as above; conditions: P. falciparum in erythrocytes, SYBR Green DNA, 72 h; series mostly up to 28.7 µM
How it was run: as §3

W2 = assay: as above; conditions: P. falciparum in erythrocytes, SYBR Green DNA, 72 h; series mostly up to 28.7 µM
How it was run: as §3

[5] = at 44.8 µM (top of the series) unless noted

NC(=O)c1ccc(I)c([N+](=O)[O-])c1
max response (CRL-7250): 1.49% | outcome (HEK293): inactive | outcome (HaCat [1]): inactive | max response (KB-3-1): 7.82% | max response (NIH3T3 [2]): -1.58% | outcome (HACAT [3]; [5]): inactive | outcome (HEK293T): inactive | Potency (MCC-13): inactive | Potency (MCC-26): inactive | Potency (MKL-1): inactive | Potency (MKL-2): inactive | Potency (UISO): inactive | Potency (WaGa): inactive

Cc1csc(NC(=O)c2sc3nc4c(c(C(F)(F)F)c3c2N)CCC4)n1
max response (CRL-7250): -0.546% and -0.36% | max response (HEK293): -22.1% | max response (HaCat [1]): -0.44% | outcome (HaCat [1]): inactive | max response (KB-3-1): 1.14% and -9.3% | max response (NIH3T3 [2]): -3.35% and -3.51% | outcome (HACAT [3]; [5]): inactive | Potency (MCC-13): inactive | Potency (MCC-26): inactive | Potency (MKL-1): inactive | Potency (MKL-2): inactive | Potency (UISO): inactive | Potency (WaGa): inactive

COc1cccc2cc(-c3nc(C4CCC(C(=O)O)CC4)n4ncnc(N)c34)[nH]c12 (configuration not stated)
Potency (CRL-7250): 0.166 µM (active) | Potency (HEK293): 5.9 µM (active) and 3.66 µM (active) | max response (HaCat [1]): -14.5% | Potency (KB-3-1): 2.35 µM (active) | Potency (NIH3T3 [2]): 7.31 µM (active) | max response (NIH3T3 [2]): -35.2% | Potency (MCC-13): inactive | Potency (MCC-26): inactive | Potency (MKL-1): inactive | Potency (MKL-2): inactive | Potency (C33A): 7.94 µM (active)

CCC(=O)N[C@H]1CC[C@H](C(=O)N(C)c2ccc(-c3nc4ccccc4o3)cc2)C1
max response (CRL-7250): -6.63% | Potency (HEK293): 20.9 µM (active) | outcome (HaCat [1]): inactive | max response (KB-3-1): -16.3% | max response (NIH3T3 [2]): -2.14% | outcome (HACAT [3]; [5]): inactive | Potency (MCC-13): inactive | Potency (MCC-26): inactive | Potency (MKL-1): inactive

COc1ccc(-c2oc3cc(OC)ccc3c2C(=O)c2ccc(C#N)cc2)cc1
outcome (CRL-7250): inactive | outcome (HEK293): inactive | outcome (HaCat [1]): inactive | outcome (KB-3-1): inactive | outcome (NIH3T3 [2]): inactive | outcome (HACAT [3]; [5]): inactive | outcome (HEK293T): inactive | Potency (MCC-13): inactive | Potency (MCC-26): inactive | Potency (MKL-1): inactive | outcome (NIH3T3 [4]): inactive | Potency (UISO): inactive | Potency (WaGa): inactive

Nc1ccc(S(=O)(=O)Nc2ccnn2-c2ccccc2)cc1
Potency (SC27B): inactive | Potency (TAB109): inactive | Potency (TAB113): inactive | Potency (TAB165): inactive | Potency (W2): inactive | outcome (CRL-7250): inactive | max response (HEK293): -2.4% and -5.26% | outcome (HaCat [1]): inactive | max response (KB-3-1): -3.13% and 3.95% | max response (NIH3T3 [2]): 4.45% and 3.04% | outcome (HACAT [3]; at 17.4 µM (top of the series)): inactive | outcome (HACAT [3]; at 44.8 µM (top of the series)): inactive | Potency (MCC-13): inactive | Potency (MCC-26): inactive | Potency (MKL-1): inactive | Potency (MKL-2): inactive | Potency (UISO): inactive | Potency (WaGa): inactive | Potency (C33A): inactive

O=C(O)COCCN1CCN(C(c2ccccc2)c2ccc(Cl)cc2)CC1 (configuration not stated)
max response (CRL-7250): -0.386% | max response (HEK293): 0.378% and -0.675% | max response (HaCat [1]): -5.21% and -2.14% | max response (KB-3-1): 6.76% and 8.88% | max response (NIH3T3 [2]): -0.466% | outcome (NIH3T3 [2]): inactive | Potency (MCC-13): inactive | Potency (MCC-26): inactive | Potency (MKL-1): inactive | Potency (MKL-2): inactive | outcome (NIH3T3 [4]): inactive | Potency (UISO): inactive | Potency (WaGa): inactive | Potency (C33A): inactive
